Screening data as filed in PubChem BioAssay.
Shown are actives, neighbours in structure and some others; about 4.1% of the full set was active somewhere.
MEKK2mut PB1 HTS: signal of MEK5 binding to mutant human MEKK2 PB1 domain; bead flow cytometry, Alexa488-MEK5 binding to MEKK2 mutant; percent response, % at 10 µM; 0.35% of 290,000 active; in the data active = percent response above about 24%, passing the limit was not always enough
CHT PAM: allosteric activators of human choline transporter CHT; 0.49% of 310,000 active; Q9GZV3; CHT-expressing cells, membrane potential dye, choline EC20; active compounds read high; LV-AA mutant CHT in HEK293 cells; AID 488977; B-score at 10 µM;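 active = initial fluorescence not abnormally high and integrated response B-score, plate-corrected, over 3 SD above library mean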
Target sequence (Q9GZV3 whole entry, looked up): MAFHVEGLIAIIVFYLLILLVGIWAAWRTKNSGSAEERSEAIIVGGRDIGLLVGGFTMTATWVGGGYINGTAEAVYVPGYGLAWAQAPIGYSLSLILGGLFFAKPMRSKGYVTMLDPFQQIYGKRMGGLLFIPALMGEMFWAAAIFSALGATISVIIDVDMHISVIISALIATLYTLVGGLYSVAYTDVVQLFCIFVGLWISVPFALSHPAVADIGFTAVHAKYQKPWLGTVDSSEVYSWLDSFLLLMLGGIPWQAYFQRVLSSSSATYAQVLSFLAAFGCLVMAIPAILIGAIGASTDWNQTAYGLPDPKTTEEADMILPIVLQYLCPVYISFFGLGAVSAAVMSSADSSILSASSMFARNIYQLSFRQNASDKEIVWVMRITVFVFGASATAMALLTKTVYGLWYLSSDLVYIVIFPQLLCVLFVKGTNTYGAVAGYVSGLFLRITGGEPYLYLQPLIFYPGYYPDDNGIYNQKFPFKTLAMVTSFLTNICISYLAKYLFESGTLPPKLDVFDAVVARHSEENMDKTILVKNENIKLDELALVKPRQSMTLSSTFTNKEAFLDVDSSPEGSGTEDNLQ
Mot1-301 SUMO: blocks SUMOylation pathway, rescuing yeast Mot1-301 growth; 1% of 320,000 active; S. cerevisiae Mot1-301 growth rescue, ATP luminescence, 38.5C; percent above DMSO median, 100 means doubled; AID 2716; growth rescue, % at 18.8 µM;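 active = every valid replicate shows activation above 250% relative to neutral control wells; inactive = the rest, any valid replicate at or below 250%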
MEKK2wt PB1 HTS: raises or lowers MEK5 binding to wildtype human MEKK2 PB1 domain | 1.1% of 290,000 active | bead flow cytometry, Alexa488-MEK5 binding to MEKK2 WT; actives lie on both sides | Q9Y2U5 | binding response (% of control), % at 10 µM; in the data active = binding response below about 67% or above about 130%
MEKK3 PB1 HTS: raises or lowers MEK5 binding to the human MEKK3 PB1 domain. Q99759. bead-based flow cytometry, Alexa488-MEK5 binding to MEKK3; actives lie on both sides; 0 = blocked by unlabeled MEK5, 100 = vehicle. binding response (% of control), % at 10 µM. 1.4% of 290,000 active;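 active = binding response more than 3 SD above or below the average of its plate-row segment, actives on both sides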;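 note: Alexa488 bead fluorescence after subtracting the streptavidin-only scavenger bead signal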
CHT inh: inhibitors of human choline transporter CHT | 0.86% of 310,000 active | B-score at 10 µM | CHT-expressing cells, membrane potential dye, choline response; active compounds read low;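 active = B-score over 3 SD under the library average, and starting fluorescence ratio not unusually high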;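 note: choline stimulus applied at its EC90 after an EC20 pre-addition; B-score computed on integrated fluorescence ratio after choline addition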
CHT inh conf: confirmation of human choline transporter CHT inhibitors | shares compounds with CHT inh | CHT activity remaining % of control (active compounds read low), % at 10 µM | 70% of 2,400 active | CHT-expressing cells, choline membrane potential dye; LV-to-AA substituted CHT, HEK293 cells | AID 493221;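 active = choline transporter activity left, mean of duplicates at 10 µM, below buffer-only control mean minus 3 SD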;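 note: depolarization triggered by choline at its EC90 following an EC20 pre-addition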
HEK293 CHT ctr: activity in parental HEK293 cells lacking CHT. shares compounds with CHT inh. membrane potential dye, choline response; active = decrease or increase beyond buffer ±3SD. membrane potential ratio readout (active if shifted either direction beyond buffer ±3SD; no single direction) at 10 µM. 4% of 2,400 active;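 note: parental cells lack the transporter so any hit is non-specific; ratio is peak minus trough fluorescence over baseline after EC90 choline challenge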
Each line names hits and unclear results; the compound was inactive in the other large screens (follow-up assays come after a bar, where shown).

CCc1cc2c(NCc3ccco3)ncnc2s1	CHT inh -6.6 | CHT inh conf 50% | HEK293 CHT ctr inactive
COc1ccc(-c2cc(C(F)(F)F)nc(SCC(=O)N3CCOCC3)n2)cc1OC	none
Cc1ccc(C(=O)Nc2ccc(Cc3ccncc3)cc2)cc1[N+](=O)[O-]	CHT inh -5.6 (no result: MEKK2mut PB1 HTS, MEKK2wt PB1 HTS, MEKK3 PB1 HTS) | CHT inh conf inactive | HEK293 CHT ctr inactive
COc1ccc(OC)c(C(c2c(O)nc(SC)[nH]c2=O)c2c(O)nc(SC)[nH]c2=O)c1	none
COc1cc2c(=O)n(CCC(=O)NCC3CCCO3)c(=O)n(CC(=O)Nc3ccc(C)c(C)c3)c2cc1OC (configuration not stated)	none
O=C(CN1CCN(C(=O)C2CCCO2)CC1)Nc1ccc(Br)cc1 (configuration not stated)	none
COc1ccc(CNC(=O)C/C(C)=N/NC(=O)COc2ccccc2)cc1	none
Cc1nn(S(=O)(=O)c2cccc([N+](=O)[O-])c2)c(C)c1Br	none
COc1ccc(-n2ccnc2SCC(=O)NO)cc1	CHT inh -5.3 | CHT inh conf inactive | HEK293 CHT ctr inactive
CCOC(=O)c1cccc(NC(=O)CCS(=O)(=O)c2cccc3nsnc23)c1	CHT inh -8.3 (no result: MEKK2mut PB1 HTS, Mot1-301 SUMO, MEKK2wt PB1 HTS, MEKK3 PB1 HTS) | CHT inh conf 36% | HEK293 CHT ctr inactive
O=C(NCC1CCCO1)C1CC(=O)N(c2cccc(Cl)c2)C1 (configuration not stated)	none
CCCc1cc(=O)n2[nH]c(SCc3ccc(Cl)cc3)nc2n1	none
CC1CCC(NC(=O)c2cccc(S(=O)(=O)N3CCN(c4ccc(F)cc4)CC3)c2)CC1 (configuration not stated)	CHT inh -5.6 (no result: MEKK2mut PB1 HTS, MEKK2wt PB1 HTS, MEKK3 PB1 HTS) | CHT inh conf inactive | HEK293 CHT ctr inactive
CCOc1ccc(/C=C2\SC(=S)N(NS(=O)(=O)c3ccccc3)C2=O)cc1OC	CHT inh -5.8 | CHT inh conf 56% | HEK293 CHT ctr inactive
O=C(O)CCc1ccc(-c2cccs2)n1NC(=O)c1ccc(O)cc1	none
CC(=O)N(C(C)=O)S(=O)(=O)c1ccc(N=NN2CCCCC2)cc1	none
Cc1ccc(N=Cc2cc(Cc3ccccc3Cl)cc([N+](=O)[O-])c2O)c(O)c1	CHT inh -7.8 | CHT inh conf 64% | HEK293 CHT ctr inactive
COC(=O)Cc1cc(=O)n2[nH]c(C)c(-c3ccccc3)c2n1	none
CN(c1cccc(NC(=O)Nc2cccc(Cl)c2)c1)S(C)(=O)=O	CHT inh -6.7 | CHT inh conf 51% | HEK293 CHT ctr inactive
O=C(COC(=O)c1ccc([N+](=O)[O-])o1)Nc1ccc(F)cc1	none (no result: MEKK2mut PB1 HTS, CHT PAM, MEKK2wt PB1 HTS, MEKK3 PB1 HTS, CHT inh)
COC(=O)c1cc(S(=O)(=O)NCC2CCN(Cc3cccc(Cl)c3)CC2)c[nH]1	none
CCOC(=O)C1(CCCc2ccccc2)CCN(C(=O)CCCn2cncn2)CC1	CHT inh -5 | CHT inh conf inactive | HEK293 CHT ctr inactive
COc1cccc(C(=O)Nc2nnc(SCC(=O)NC3CCCC3)s2)c1	none
Cc1ccc(C(=O)/C=C/C(=O)O)cc1	CHT inh -5.8 | CHT inh conf 26% | HEK293 CHT ctr inactive
COc1ccc(NC(=O)c2cc(C3CC3)nc3c2cnn3C(C)C)cc1OC	none (no result: MEKK2mut PB1 HTS, CHT PAM, MEKK2wt PB1 HTS, MEKK3 PB1 HTS, CHT inh)
COc1ccc2c(c1OC)C(=O)N1C2SC[C@H]1C(=O)NC1CCCC1 (some centres not stated)	none
Cc1cc(C)cc(OC(C)C(=O)Nc2ccc(S(=O)(=O)Nc3cc(C)nc(C)n3)cc2)c1 (configuration not stated)	CHT inh -6 | CHT inh conf 40% | HEK293 CHT ctr inactive
COc1ccccc1C(=O)OCC(=O)NC(C)CCc1ccccc1 (configuration not stated)	none
CCCCC(=O)Nc1cnc(NC(=O)c2cccs2)cc1C	none
CC(C)(C)c1ccc(S(=O)(=O)/N=C2\C=C(NS(=O)(=O)c3ccccc3)C(=O)c3ccccc32)cc1	CHT inh -8.7 | CHT inh conf 40% | HEK293 CHT ctr inactive
C/C=C/c1ccc(OCC(=O)N2CCc3cc(OC)c(OC)cc3C2)c(OC)c1	none
CN(CCC#N)C(=O)COC(=O)[C@H](Cc1ccccc1)N1C(=O)c2ccccc2C1=O	none
CC(=O)c1cc(C(=O)NC2CCCc3c2cnn3-c2cc(C)cc(C)c2)[nH]n1 (configuration not stated)	none
Cc1noc(C)c1CSc1nc2ccccc2n1CCc1ccccc1	CHT inh -5 | CHT inh conf inactive | HEK293 CHT ctr inactive
CC1Cc2nc(SCC(=O)Nc3nc4ccccc4s3)n(C)c(=O)c2S1 (configuration not stated)	CHT inh -5.1 | CHT inh conf inactive | HEK293 CHT ctr inactive
CCc1ccc(OCc2n[nH]c(=S)n2Cc2ccccc2)cc1	CHT inh -6.5 | CHT inh conf 68% | HEK293 CHT ctr inactive
COCCCN=C1NN=C(c2cc(C)n(-c3ccccc3F)c2C)CS1	CHT inh -6.5 | CHT inh conf 33% | HEK293 CHT ctr inactive
Cc1cc2cc(CNC(=O)Cc3ccc([N+](=O)[O-])cc3)ccc2n1C	none
S=C(Nc1ccccc1)N1CCCCCC1	none
COc1ccc(C2CC(c3ccc(Br)cc3)=NN2C(=O)CN2CCCC2)cc1 (configuration not stated)	CHT inh -7.1 | CHT inh conf 56% | HEK293 CHT ctr inactive
NCCCCCc1nnc(SCc2ccc(Cl)c(Cl)c2)o1	CHT inh -5.4 | CHT inh conf 30% | HEK293 CHT ctr inactive
CCc1ccc(OC(C)C(=O)Nc2ccc(S(=O)(=O)Nc3nccs3)cc2)cc1 (configuration not stated)	CHT inh -5 | CHT inh conf 59% | HEK293 CHT ctr inactive
Oc1c(Cl)cc(Cl)cc1CNn1cnnc1	none
O=C(Nc1ccc(Br)cc1Cl)Nn1cnnc1	CHT inh -5 | CHT inh conf 65% | HEK293 CHT ctr inactive
CN(CCC#N)C(=O)CC(Cc1ccccc1)C1CCOC(C)(C)C1 (configuration not stated)	MEKK2wt PB1 HTS inconclusive, MEKK3 PB1 HTS inconclusive, CHT inh -6 | CHT inh conf inactive | HEK293 CHT ctr inactive
COC(=O)Cn1ccc(N(C)C)c(C#N)c1=O	CHT inh -15 | CHT inh conf 8.7% | HEK293 CHT ctr inactive
CCc1cc(C(=O)COc2ccccc2F)c(O)cc1O	CHT inh -5.8 | CHT inh conf inactive | HEK293 CHT ctr inactive
CN1CCN(c2ccc(Cl)cc2NC(=O)c2ccc(=O)n(C)n2)CC1	CHT inh -5.6 | CHT inh conf 56% | HEK293 CHT ctr 5.3
